This passage reports Potency results from PubChem BioAssay (NCATS).

Records with an inconclusive call do not appear. Entries that show only a call come without a potency. Calls of active or inactive are those of the source. Calls follow the shape of the dose curve; as a rule, active = well fitted inhibition curve with a large enough effect in the repeat runs; inconclusive = weak or mixed curves; inactive = flat fitted curve, though single readings scatter.
Potency is read from the fitted curve at half-maximal effect.

Sequence of Cytochrome P450 2D6 (Homo sapiens) (P10635 whole entry, looked up): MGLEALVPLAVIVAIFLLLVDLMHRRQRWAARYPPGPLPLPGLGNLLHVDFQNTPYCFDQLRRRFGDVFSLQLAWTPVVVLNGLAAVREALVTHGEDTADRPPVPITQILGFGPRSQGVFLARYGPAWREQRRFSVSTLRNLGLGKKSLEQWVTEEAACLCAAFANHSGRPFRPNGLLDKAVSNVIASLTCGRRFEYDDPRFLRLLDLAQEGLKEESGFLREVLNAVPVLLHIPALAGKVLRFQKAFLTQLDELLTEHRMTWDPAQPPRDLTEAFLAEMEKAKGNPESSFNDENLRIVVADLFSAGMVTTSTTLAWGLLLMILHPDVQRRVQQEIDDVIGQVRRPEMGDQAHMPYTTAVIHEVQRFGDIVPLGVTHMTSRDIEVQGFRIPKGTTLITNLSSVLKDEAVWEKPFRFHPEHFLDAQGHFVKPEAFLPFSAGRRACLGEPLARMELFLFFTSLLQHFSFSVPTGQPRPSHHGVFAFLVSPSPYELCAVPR

In this assay the target is Cytochrome P450 2D6 (Homo sapiens) (UniProt P10635). As to the kind of experiment: Cytochrome P450 family 2 subfamily D member 6 (CYP2D6) small molecule antagonists: luciferase biochemical (cell-free) qHTS assay (AID 1645840). Also: nearly all actives have a fitted effect of over 55% in size. The following applies: P450-Glo CYP2D6 enzyme, luciferin luminescence, 1 h; series mostly up to 57.4 µM. The procedure:
National Center for Advancing Translational Sciences [NCATS] Assay Overview: Cytochrome P450 (CYP) enzymes are membrane-bound hemeproteins that play a key role in metabolism of drugs and xenobiotics. Assaying the effect of chemicals on CYP isozymes is useful to minimize the adverse drug reactions and toxicities in drug development process. Chemical compounds were tested for their effect on CYP enzyme activities by using P450-Glo (TM) screening systems (Promega Corporation, Madison, WI). These systems provide a luminescent method containing proluciferin substrates and are converted to luciferin products by CYP isozymes. The luciferin products formed are detected with a luciferin detection reagent, and the amount of light produced is proportional to CYP activity. P450-Glo (TM) CYP2D6 screening system (Catalog. No. V9890) was used to detect the compounds that interfere in CYP2D6 activity.
Assay Protocol Summary: Two ul of enzyme-substrate mix was dispensed into medium binding white/solid 1536-well plates (Greiner Bio-One North America Inc., Monroe, NC) using a Flying Reagent Dispenser (FRD, Aurora Discovery, San Diego, CA). […] The assay plates were incubated at room temperature for 10 min. Then 2 ul of NADPH regeneration solution was added to each well of the assay plates using an FRD and incubated at room temperature for 1 h. The reaction was stopped by adding 4 ul of detection reagent using an FRD and after 20 min incubation at room temperature, the luminescence signal was measured using a ViewLux plate reader (Perkin Elmer, Shelton, CT). Data were expressed as relative luminescence units.
Consider `COc1cc2nc(Cl)nc(N)c2cc1OC`, for which the Potency result was “inactive”.
The result for `CCC1(c2cnc[nH]2)Cc2ccccc2C1` reads 0.309 µM (active); that for `CN(C)CCN1CCN(c2cccc(Cl)c2)C1=O`, 15.5 µM (active).
Take `Nc1ccc(O)cc1`: the Potency was 6.17 µM (active).
The result for `Nc1cccc2c(N)cccc12` reads 2.99 µM (active).
The result for `O=C(OCC1(COC(=O)c2cccnc2)CCCC(COC(=O)c2cccnc2)(COC(=O)c2cccnc2)C1O)c1cccnc1` reads “inactive”.
The result for `CN(C)CCCOC1(Cc2ccccc2)CCCCCC1` reads 2.19 µM (active); that for `CO[C@@]1(NC(=O)CSC[C@@H](N)C(=O)O)C(=O)N2C(C(=O)O)=C(CSc3nnnn3C)CS[C@@H]21`, “inactive”; that for `CN(CC1(C)CCCO1)S(=O)(=O)c1ccc(Cl)c(S(N)(=O)=O)c1` (stereo not given), “inactive”.
In the case of `CN1Cc2cc(C(=O)N3CCC(C4CCNCC4)CC3)ccc2N[C@@H](CC(=O)O)C1=O`, the Potency entry was “inactive”.
The result for `Cc1cccc(N(C)C(=S)Oc2ccc3c(c2)C2CCC3C2)c1` (stereo not given) reads “inactive”; that for `CC(C)C(=O)OCc1cccc(OC(=O)[C@@H]2N3C(=O)[C@@H](NC(=O)Cc4ccccc4)[C@H]3SC2(C)C)c1`, “inactive”; that for `CCS(=O)(=O)c1ccc(OC)c(C(=O)OC)c1`, “inactive”.
The result for `CCOc1ncc(F)c(=O)[nH]1` reads “inactive”; that for `O=C(CO)[C@@H](O)[C@H](O)[C@@H](O)CO`, “inactive”; that for `CN1C(=O)c2ccccc2C1=O`, “inactive”.
The result for `O=C(O)Cc1ccc(OCCNC[C@H](O)c2ccccc2)cc1` reads “inactive”; that for `O=C1CC2(CCCC2)CC(=O)N1`, “inactive”; that for `CC[N+]1(CC)CCC(=C(c2ccccc2)c2ccccc2)C1C` (stereo not given), 1.74 µM (active).
For `COc1cc(NS(=O)(=O)c2ccc(N)cc2)nc(C)n1`, the Potency entry was “inactive”.
For `CCCCCOc1ccc(C2SC(=O)NC2=O)cc1OCC` (stereo not given), the Potency result was “inactive”.
The result for `O=C(O)CNC(=O)CNC(=O)CNC(=O)CSC(=O)c1ccccc1` reads “inactive”; that for `CCCCC/C=C\C/C=C\CCCCCCCC(=O)NC(C)c1ccccc1` (stereo not given), 3.89 µM (active).
The result for `COc1cc(C(=O)OC(COCCC(C)C)CN2CCOCC2)cc(OC)c1OC` (stereo not given) reads “inactive”.
With `O=C1Nc2ccccc2C1(c1ccc(O)cc1)c1ccc(O)cc1`, the Potency was 19.5 µM (active).
The result for `Nc1c2ccccc2nc2ccccc12` reads 17.4 µM (active); that for `N=C(N)c1ccc(OCCCOc2ccc(C(=N)N)cc2)cc1`, “inactive”; that for `CN(C)C(=O)CNC(=O)Cc1ccccc1`, “inactive”.
The result for `O=C1c2ccccc2CCc2ccccc21` reads “inactive”.
Regarding `CCCN(CCC)C(=O)C(CCC(=O)OCCCN1CCN(CCOC(=O)Cc2c(C)n(C(=O)c3ccc(Cl)cc3)c3ccc(OC)cc23)CC1)NC(=O)c1ccccc1` (stereo not given), the Potency is 7.76 µM (active).
As for `CC(=O)CC/C=C(\C)CC/C=C(\C)CC/C=C(\C)CCC=C(C)C`, the Potency entry is “inactive”.
The result for `Nc1ccc2cc3ccc(N)cc3nc2c1` reads “inactive”.
The result for `Cc1cc(C(C)(C)C)c(O)c(C(C)(C)C)c1` reads “inactive”; that for `COc1ccc(CCC(C)=O)cc1`, “inactive”; that for `CC(C)C(=O)Nc1cccc(C2CN3CCSC3=N2)c1` (stereo not given), “inactive”.
On to `N#Cc1cc(NC(=O)C(=O)O)c(Cl)c(NC(=O)C(=O)O)c1`, for which the Potency result was “inactive”.
The result for `CCN1CCN(C(=O)N[C@@H](C(=O)N[C@@H]2C(=O)N3[C@@H]2SC(C)(C)[C@H]3C(=O)O)c2ccccc2)C(=O)C1=O` reads “inactive”; that for `CC(=O)OC[C@H]1O[C@@H](OC(C)=O)[C@H](OC(C)=O)[C@@H]1OC(C)=O`, “inactive”; that for `Cc1cccc(C)c1NC(=O)c1cc(S(N)(=O)=O)c(Cl)cc1O`, “inactive”.
The result for `OC1(c2ccccc2)CCNCC1` reads 27.5 µM (active).
